Source: PubChem BioAssay AID588342 (National Center for Advancing Translational Sciences (NCATS), 2011)
The campaign covered roughly 360,000 compounds. About 25,000 (6.9%) were called active. About 9% were inconclusive and are not listed. The sample holds actives, similar compounds and a random draw of the others, so the mix is not that of the screen. Values without a mark were called inactive. Calls come from the whole dose curve; as a rule, active = well fitted inhibition curve with a large enough effect; inconclusive = small, poorly fitted or top-dose-only effect; inactive = flat fitted curve, though single readings scatter.

What follows are molecules tested against Luciferin 4-monooxygenase (Photinus pyralis) (UniProt P08659) (assay: qHTS profiling assay for firefly luciferase inhibitor/activator using purifed enzyme and Km concentrations of substrates (counterscreen for miR-21 project)). Conditions: purified FLuc, luminescence inhibition; series mostly up to 57.5 µM; activity change, negative = inhibition: at the top concentration.
Luciferin 4-monooxygenase (Photinus pyralis), sequence (P08659 whole entry, looked up): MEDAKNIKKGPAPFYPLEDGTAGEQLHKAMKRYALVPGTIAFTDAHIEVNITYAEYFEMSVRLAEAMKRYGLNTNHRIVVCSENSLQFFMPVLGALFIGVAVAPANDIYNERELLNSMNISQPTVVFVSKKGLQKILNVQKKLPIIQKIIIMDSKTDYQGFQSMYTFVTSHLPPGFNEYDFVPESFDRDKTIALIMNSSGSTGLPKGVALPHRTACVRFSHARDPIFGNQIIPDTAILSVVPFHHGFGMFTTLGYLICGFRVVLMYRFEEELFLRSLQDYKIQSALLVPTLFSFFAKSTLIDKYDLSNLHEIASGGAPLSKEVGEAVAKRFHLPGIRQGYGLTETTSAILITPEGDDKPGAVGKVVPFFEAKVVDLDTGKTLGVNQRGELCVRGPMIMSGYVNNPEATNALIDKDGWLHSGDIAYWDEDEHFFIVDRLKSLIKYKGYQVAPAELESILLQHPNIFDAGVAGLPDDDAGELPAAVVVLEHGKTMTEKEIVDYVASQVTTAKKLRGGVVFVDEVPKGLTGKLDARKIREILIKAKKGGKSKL
Summary of the method: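 Purified P. pyralis luciferase (10nM final) with 10uM D-luciferin and 10uM ATP (Km levels) in 50mM Tris acetate pH 7.5, 10mM Mg acetate, 0.01% Tween-20, 0.05% BSA; qHTS 6-point titration, ~60 µM downward; luminescence read.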
Note: nearly all actives have a fitted effect of over 55% in size.
Potency is the fitted concentration of half-maximal effect.
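Throughout, for activity change, negative = inhibition: plate controls were vehicle for no effect and reference inhibitor for full effect.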

| SMILES | activity change, negative = inhibition [%] | Potency |
| --- | --- | --- |
| Cc1nc(C)c2c(c1C(F)(F)F)-c1ccccc1C2(F)F | -3.1 |  |
| O=C(CSc1oc(-c2ccc(F)cc2)nc1S(=O)(=O)c1ccc(Br)cc1)NC1CCCCC1 | -1.9 |  |
| COc1cc(NC(=O)Cn2c(=O)n(Cc3ccco3)c(=O)c3oc4ccccc4c32)cc(OC)c1 | -1.65 |  |
| N#Cc1c(-c2ccccc2)cc(-c2ccccc2)nc1SCC(=O)O | -9.04 |  |
| Cn1c(SCC(=O)N2CCCC2)nnc1-c1cccs1 | 0.337 |  |
| CNC(=O)CN1C(=O)c2cccnc2Sc2ccccc21 | -6.05 |  |
| COc1ccccc1-c1nc(C(F)(F)F)c(OC)o1 | 5.71 |  |
| CCc1ccc(NC(=O)c2cnc3c(-c4ccccc4)c(C)nn3c2C)cc1 | -4.43 |  |
| O=C(CSCc1ccccc1)N1CCc2ccccc21 |  | 2.39 µM (active) |
| C=CCNC(=O)/C(=C\c1cccc([N+](=O)[O-])c1)NC(=O)c1ccccc1 | -1.02 |  |
| CC(C)(C)OC(=O)N1CCC(c2c(C(=O)N3CCc4ccccc4C3)cnn2-c2ccc(F)cc2)CC1 | -7.72 |  |
| Cc1nc2ccccn2c(=O)c1NC(=O)c1c(F)cccc1F | 3.3 |  |
| COc1cc(C(=O)NCC(c2ccco2)N2CCCC2)ccc1OCc1ccccc1 (configuration not stated) | 2.12 |  |
| Cc1nnsc1C(=O)N/N=C/c1cccc(C(F)(F)F)c1 | -2.3 |  |
| COc1ccc(C(=O)Nc2ccc(-n3nncc3C(C)(C)C)cc2)cc1 | -11.1 |  |
| COc1ccc(NC(=S)N2CCCC(CO)C2)c(OC)c1 (configuration not stated) | -3.78 |  |
| CCCc1cc(C(=O)N2CCCC(CO)(CCCc3ccccc3)C2)n(C)n1 (configuration not stated) | -2.74 |  |
| CCOC(=O)N1CCc2c(sc3c2c(=O)n(Cc2ccccc2)c(=O)n3CC(=O)Nc2cccc(C)c2)C1 | -1.56 |  |
| CCOC(=O)c1c(S(=O)(=O)N2CCCC(C(=O)NCc3cccc(C)c3)C2)c(C)n(C)c1C (configuration not stated) | -1.83 |  |
| Cc1cc(NC(=O)CSc2nc(=O)cc(N)n2-c2ccc(F)cc2)no1 | -2.26 |  |
| CC(C)OCCCNC(=O)c1cc(Sc2ccc(F)cc2)nc2ccccc12 | -0.266 |  |
| CCN1CCCC1CNC(=O)c1cc2cc(OC)c(OC)cc2[nH]1 (configuration not stated) | 0.324 |  |
| CC(C)(C)c1cc2cccnc2n1Cc1ccccc1 | -1.13 |  |
| Cc1ccc(OCC(=O)Nc2ccc(Cl)c(-c3nc4ccccc4[nH]3)c2)cc1C | -14.1 |  |
| CSc1ccccc1-c1nnc(-c2ccc(Cl)cc2)o1 |  | 5.36 µM (active) |
| O=C(NCc1ccccc1)c1onc(CSc2nc3ccccc3[nH]2)c1C(=O)NCc1ccccc1 | 2.2 |  |

| SMILES | activity change, negative = inhibition [%] | Potency |
| --- | --- | --- |
| Cc1ccc(C(=O)Cn2cc([N+](=O)[O-])nc2C)cc1 | 1.35 |  |
| CN=C1S/C(=C\c2ccc(Sc3ccc(Cl)cc3)o2)C(=O)N1C | -3.48 |  |
| CCOC(=O)c1c(-c2ccc(-c3ccccc3)cc2)csc1NC(=O)CCC(=O)O | 0.422 |  |
| Cc1ccc(C2CC(c3cccc(C)c3)n3nc(N)nc3N2)cc1 (configuration not stated) | 1.9 |  |
| O=C(CN1CCc2ccccc2C1)Nc1cccc(S(=O)(=O)N2CCOCC2)c1 | 0.0865 |  |
| CCCCSc1nc2ccccc2[nH]1 |  | 16.9 µM (active) |
| COc1cccc(COc2ccc(N(C)S(=O)(=O)c3ccccc3)cc2)c1 | 2.39 |  |
| CCOC(=O)c1ccccc1NC(=O)c1nn(-c2ccc(OC)c(Cl)c2)c(=O)c2c1c1ccccc1n2C | -1.01 |  |
| S=C(c1ccc(-c2ccccc2)o1)N1CCCCC1 |  | 2.69 µM (active) |
| COc1cc(NC(=O)CN2CCN(S(=O)(=O)c3ccc(Br)cc3)CC2)cc(OC)c1 | -0.515 |  |
| N#Cc1ccc(C(=O)Nc2cccc3cccnc23)c(F)c1 | 1.03 |  |
| COc1ccc(-c2csc(NC3OC(=O)c4ccccc43)n2)cc1 (configuration not stated) |  | 6.75 µM (active) |
| COc1ccc(CCNc2nc3c(-c4cccc(F)c4)nnn3c3ccccc23)cc1OC |  | inactive |
| O=C(CCc1ccccc1)NCc1ccc2c(c1)CCN2C(=O)c1ccccc1 | -14 |  |
| COC(=O)c1cccnc1NC(=S)NC(C)C | -19 |  |
| CCOc1ccc(N(CC)C(=O)c2cc3c(=O)oc4ccccc4c3s2)cc1 | -1.93 |  |
| COC(=O)C1=C(C)NC(=S)NC1c1ccc(OCC(=O)N2CC(C)OC(C)C2)c(OC)c1 (configuration not stated) | 3.18 |  |
| Cc1c(NS(=O)(=O)c2ccc(Cl)cc2)c(=O)n(-c2ccccc2)n1C | 5.5 |  |
| Cc1cccc(NC(=O)CSc2ncc(-c3ccccc3)[nH]2)c1C |  | 13.5 µM (active) |
| CC(C)CCNC(=O)CC1C(=O)N(Cc2ccccc2)C(C)c2nc3ccccc3n21 (configuration not stated) | 6.94 |  |
| COc1cc2[nH]c(=O)n(Cc3ccc(C(=O)NCc4ccc(C)cc4)cc3)c(=O)c2cc1OC | 1.8 |  |
| Cc1c(NC(=O)c2cc(=O)c3ccccc3o2)c(=O)n(-c2ccccc2)n1C | -1.55 |  |
| COc1ccc(CN(C)C(=O)CC(c2ccccc2)c2ccccc2)cc1 | 0.703 |  |
| O=C1/C(=C/c2cccs2)CCc2ccccc21 |  | 0.757 µM (active) |
| Cc1cccc(OCC(=O)NCCCNC(=O)c2ccccn2)c1 | -1.63 |  |
| COc1ccc(CCNc2nc(-c3ccc(F)cc3)cc(C(F)(F)F)n2)cc1OC | 2.3 |  |

| SMILES | activity change, negative = inhibition [%] | Potency |
| --- | --- | --- |
| CC(=O)Nc1ccc(S(=O)(=O)N2CCN(S(=O)(=O)c3cccs3)CC2)cc1 | -1.89 |  |
| COc1ccc(/C=N/Nc2ccccc2C(=O)O)cc1 |  | 0.151 µM (active) |
| COc1cccc(N2CCN(S(=O)(=O)c3cc(Br)cc4c3N(C(=O)C3CC3)CC4)CC2)c1 | 0.1 |  |
| COC(=O)CCC(=O)N1CCCC(CO)(Cc2ccccc2)C1 (configuration not stated) |  | 15.1 µM (active) |
| Cc1nc(Nc2ccccc2F)c2nnn(Cc3ccccc3Cl)c2n1 | -4.09 |  |
| CSc1ncccc1C(=O)Nc1ccc(C)cn1 | -0.899 |  |
| Clc1ccccc1SCc1nc2ccccc2[nH]1 |  | 13.5 µM (active) |
| O=C(Cc1ccccc1)N/N=C/c1ccc(Cl)cc1Cl | -11.1 |  |
| Cc1ccc2nc(/C(C#N)=C/c3ccccc3F)[nH]c2c1 |  | 8.49 µM (active) |
| COc1cc(/C=N/Nc2nn3cnnc3c3ccccc23)cc(OC)c1OC |  | 0.953 µM (active) |
| Cc1ccc(-n2nc(N)c3c(=O)oc(N(C)C)nc32)cc1 | -1.16 |  |
| CN(C)c1ccc(NC(=O)c2ccncc2)c2ccccc12 | 2.99 |  |
| Cc1nn(CC(=O)NCCc2ccccc2)c(=O)c2c1sc1ccccc12 | -0.483 |  |
| CCn1c2ccccc2c2nnc(N3CCN(c4cc(C)ccc4C)CC3)nc21 | -2.96 |  |
| CCn1c(SCC(=O)N/N=C/c2ccccc2OCC(=O)O)nnc1-c1ccc(C(C)(C)C)cc1 |  | 26.9 µM (active) |
| CC(=O)c1ccc(S(=O)(=O)NCCC(=O)N2CCN(c3ccccn3)CC2)cc1 | 1.49 |  |
| CCCn1c(C)cc(/C=C(\C#N)C(=O)OCC(=O)Nc2cc(OC)c(OC)c(OC)c2)c1C |  | 13.5 µM (active) |
| O=C(c1nnc(-c2ccc(Cl)cc2)o1)C1CCCC1 |  | 5.36 µM (active) |
| Cc1ccc2c(c1)N(C(=O)CCC(=O)N1CCc3ccccc3C1)CCO2 | -15.1 |  |
| Cc1cc(N2CCOCC2)nc(-c2ccc(Br)cc2)n1 | -5.76 |  |
| CC(=O)Nc1ccc(Oc2ccc3c(c2)C(=O)NC3=O)cc1 | -3.16 |  |
| Cc1nn(C(C)C(=O)Nc2ccc(C(C)C)cc2)c(=O)c2c1sc1ccccc12 (configuration not stated) | -10.5 |  |
| Cc1cc(N/N=C\c2ccc(Br)cc2)nc(-n2nc(C)cc2C)n1 | -0.864 |  |
| CCCn1nc(C(=O)N2CCCc3ccccc32)c2ccccc2c1=O | -8.62 |  |
| Cc1cc(C)cc(NC(=O)CSc2ccccc2)c1 | -4.76 |  |
| CC1CCN(C(=O)COC(=O)CCC(=O)c2cccs2)CC1 | -5.08 |  |

| SMILES | activity change, negative = inhibition [%] | Potency |
| --- | --- | --- |
| Cc1c(NC(=O)Nc2ccc(F)c(Cl)c2)c(=O)n(-c2ccccc2)n1C | -0.943 |  |
| CC(=O)N1c2ccc(S(=O)(=O)N(C)CC(=O)N(C)Cc3ccccc3)cc2CC1C (configuration not stated) | 4.32 |  |
| Cc1cc(C(C)(C)C)n2nc(C)c(-c3ccccc3)c2n1 | -0.621 |  |
| CCn1c(SCC(=O)c2ccc(Cl)s2)nnc1-c1cccs1 |  | 16.9 µM (active) |
| Oc1ccc(-c2cccc(-c3ccc(O)cc3)c2)cc1 |  | 16.9 µM (active) |
| Cc1ccc(N2C(=O)CC(NCc3ccc4c(c3)OCO4)C2=O)cc1Cl (configuration not stated) | -13.1 |  |
| Cc1ccc(CCNC(=O)c2ccc3c(c2)N(Cc2cc(C)ccc2C)C(=O)c2ccccc2S3=O)cc1 (configuration not stated) | 1.69 |  |
| CCN1C(=O)c2ccccc2S(=O)c2ccc(C(=O)NCc3ccc(F)cc3)cc21 (configuration not stated) | 1.08 |  |
| CCc1ccc(NC(=O)N2CCN(c3ccccc3)CC2)cc1 | -19.9 |  |
| CCc1ccc(NC(=O)c2cc3c(=O)n(Cc4cccnc4)ccc3nc2C)cc1 | -5.95 |  |
| Cc1ccc(-c2nnc(SCc3ccccc3C)o2)cc1 |  | 10.7 µM (active) |
| COc1ccc(C(=O)CSc2nnc(NC(=O)C3CC(=O)N(c4cccc(OC)c4)C3)s2)cc1 (configuration not stated) | 4.63 |  |
| O=C1CC2(CCN(C(=O)COc3ccc(F)cc3)CC2)Oc2ccccc21 | -0.972 |  |
| NS(=O)(=O)c1ccc2nc(NC(=O)CS(=O)(=O)c3ccc(F)cc3)sc2c1 | -8.95 |  |
| COc1ccccc1/C=C1\SC(=O)N(CCC(=O)N(C)C2CCS(=O)(=O)C2)C1=O (configuration not stated) |  | 16.9 µM (active) |
| Cc1ccc(COC(=O)CN2C(=O)NC3(CCCC3)C2=O)cc1 | 0.195 |  |
| O=C1/C(=C/c2ccc3c(c2)OCO3)Oc2cc(OCC(=O)N3CC(O)C[C@H]3C(=O)O)ccc21 (some centres not stated) |  | 0.757 µM (active) |
| CNS(=O)(=O)c1cccc(C(=O)OCCCC(=O)c2ccccc2)c1 | -3.76 |  |
| CC1CCN(C(=S)c2cccc(O)c2)CC1 | -1.03 |  |
| CC(C)C(C)NC(=O)COc1nc2ccccc2nc1N(C)C1CCCCC1 (configuration not stated) | 0.505 |  |
| Cc1ccccc1CC1(CO)CCCN(C(=O)c2cc(-c3ccccc3)no2)C1 (configuration not stated) | -8.7 |  |
| Cc1ccc(/C=C(\C#N)C(=O)Nc2cc(C)ccc2C)cc1 | -2.09 |  |
| CCNS(=O)(=O)c1cc(-c2nnc(Nc3cccc(C(F)(F)F)c3)c3ccccc23)ccc1C | 3.64 |  |
| Cn1cccc1C(=O)N1CCc2ccccc2C1 | -6.68 |  |
